IMPase Li cell – IMPase inhibition in cells with lithium potentiation. CHO-M1 cells, IP1 TR-FRET (IP-One), carbachol + lithium. Potency, µM (series often up to 59.4 µM), inactives show top-dose activity, negative = IMPase inhibition, hits mostly inhibitors. actives 0.35% (n = 210,000);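 further: IP1 builds up when IMPase is blocked and the TR-FRET signal falls; potency means the concentration at half of the fitted maximal effect; plate controls were basal vehicle for no effect and high inhibitor control for full effect; nearly all actives have a fitted effect of over 50% in size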
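CHO cells stably expressing M1 receptor (2000/well) were cultured 16–30 h, then exposed to compounds with a small lithium addition for 30 min at 37C. IP1 was measured by TR-FRET competition; AC50 from Hill fits.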
PNC assembly inh – perinucleolar compartment assembly inhibition; PC3M PTB-GFP, PNC prevalence imaging, 16 h; hits give low values; activity change (PNC), negative = inhibition, % at 10 µM; actives 3.1% (n = 140,000); AID 2417;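 active means readout at or below -70, meaning at least 70% loss of cells showing the perinucleolar compartment, a nuclear body marking cancer cells; inconclusive means readout between -30 and a set limit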;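 further: plate controls were DMSO wells for no effect and camptothecin positive control wells for full effect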
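Compounds are pinned in duplicate onto adhered PC3M cells stably expressing GFP-tagged PTB and incubated 16 h at 37 C. Cells are then fixed, nuclei stained with Hoechst, and PNC-positive cells counted.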
ALDH1A1 inh – ALDH1A1 (human) enzyme inhibition | P00352 | Purified ALDH1A1, NADH fluorescence, propionaldehyde substrate | Potency, µM (series often up to 75.3 µM), for the others: at the top dose activity, negative = inhibition, most hits filed as inhibitors | actives 7.3% (n = 220,000) | AID 1030; active means well fitted inhibition curve with a large enough effect, not every such curve was filed as active; inconclusive means small, poorly fitted or top-dose-only effect, or another doubt; inactive means no such curve, though single readings can be large or run the other way;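 further: potency means the concentration at half of the fitted maximal effect; plate controls were no enzyme wells and a reference inhibitor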
ALOX12 inhib – blocks human 12-lipoxygenase activity | purified 12-hLO, xylenol orange hydroperoxide absorbance | P18054 | actives 0.12% (n = 150,000) | AID 1452 | Potency, µM (top dose mostly 57.1 µM), for the others: at the highest dose activity change, negative = inhibition, most hits filed as inhibitors; further: potency means the concentration at half of the fitted maximal effect; nearly all actives have a fitted effect of over 55% in size
Target sequence (P18054 whole entry, looked up): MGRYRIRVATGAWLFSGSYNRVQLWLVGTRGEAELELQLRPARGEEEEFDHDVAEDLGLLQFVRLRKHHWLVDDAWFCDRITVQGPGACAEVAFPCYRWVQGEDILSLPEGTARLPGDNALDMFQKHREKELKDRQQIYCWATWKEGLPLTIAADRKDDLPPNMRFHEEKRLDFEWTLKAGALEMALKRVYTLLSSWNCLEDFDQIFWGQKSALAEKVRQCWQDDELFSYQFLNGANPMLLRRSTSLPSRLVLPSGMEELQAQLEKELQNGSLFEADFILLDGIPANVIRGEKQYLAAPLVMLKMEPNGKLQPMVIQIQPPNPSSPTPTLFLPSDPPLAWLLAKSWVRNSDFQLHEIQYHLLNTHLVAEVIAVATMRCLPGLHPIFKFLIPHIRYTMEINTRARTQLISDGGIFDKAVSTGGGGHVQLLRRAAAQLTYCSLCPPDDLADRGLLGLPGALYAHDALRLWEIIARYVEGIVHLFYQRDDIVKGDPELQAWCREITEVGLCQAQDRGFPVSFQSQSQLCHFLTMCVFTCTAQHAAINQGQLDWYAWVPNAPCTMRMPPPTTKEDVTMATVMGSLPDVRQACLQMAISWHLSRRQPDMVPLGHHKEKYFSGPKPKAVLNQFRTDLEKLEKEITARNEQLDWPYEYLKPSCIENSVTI
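150 nM 12hLO, 25 mM Hepes pH 7.0 + 0.01% Triton X-100; cpd preinc 15 min RT; 40 uM arachidonic acid, 30 min RT; Fe-XO 30 min; A573/A405 ratio as read-out.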
HPGD block – HPGD (human) dehydrogenase inhibition. Potency, µM, for the others: at the highest dose activity change, negative = inhibition, most hits filed as inhibitors. actives 4.3% (n = 150,000). P15428. purified HPGD, NADH fluorescence kinetic, PGE2 substrate; active means well fitted inhibition curve with a large enough effect, not every such curve was filed as active; inconclusive means small, poorly fitted or top-dose-only effect, or another doubt; inactive means no such curve, though single readings can be large or run the other way; further: potency means the concentration at half of the fitted maximal effect
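NADH formation kinetics: reaction with 30 uM PGE2 and 1 mM NAD+ (final), 20 nM enzyme, Tris-HCl pH 8 with Tween 20, after 15 min compound preincubation at room temperature. Fluorescence change, last versus first of five reads.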
IMPase inh – membrane-permeable compound that blocks inositol monophosphatase. P97697. CHO-M1 cells, IP1 accumulation, HTRF TR-FRET ratio. inhibition (IP1 accumulation), % at 46.1 µM. 120,000 tested, under 10 active. AID 901; active means well fitted curve in the direction sought with a large enough effect in the signal ratio, not every such curve was filed as active; inconclusive means small, poorly fitted or top-dose-only effect, or a change in a side signal; inactive means no such curve, though single readings can be large or run the other way; the % refers to the signal ratio;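 further: cells stimulated with carbachol in lithium chloride buffer; plate controls were DMSO basal wells for no effect and reference inhibitor wells for full effect; higher means more IMPase inhibition seen as more IP1 and lower FRET ratio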
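Seeded CHO-M1 cells were dosed with compound at up to 46 uM, stimulated with carbachol for 30 min, then lysed in IP-One detection reagents. Higher IP1 lowers the TR-FRET signal.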
* hit, by the source's call; ? = inconclusive; / = no result shown; [ ] = remark or other dose. Shown are actives, neighbours in structure and some others; about 11% of the full set was active somewhere. Unless noted, the call rests on the fitted dose curve; in most records, active means well fitted curve in the direction sought with a large enough effect; inconclusive means small, poorly fitted or top-dose-only effect, or another doubt; inactive means no such curve, though single readings can be large; an effect the other way counts as inactive or inconclusive. Unless noted, on the % scale 0 is the no-effect control and ±100 the full control effect.

SMILES	IMPase Li cell	PNC assembly inh	ALDH1A1 inh	ALOX12 inhib	HPGD block	IMPase inh
Cn1c(=O)n(C)c2cc(N3CCCCC3)c(NC(=O)c3c(F)cccc3F)cc21	/	/	/	/	/	-0.1
O=C(NC[C@@H]1CCCCN1)c1cc(OCC(F)(F)F)ccc1OCC(F)(F)F	0.5%	/	6.2%[20.9 µM]	-1.1%[25.6 µM]	-5.1%	-0.5[20.6 µM]
COc1ccc(N=C2NC(=O)/C(=C\C=C\c3ccccc3)S2)cc1	-9.8%	/	6.9%	/	/	/
COCCCNc1nc2c(c(=O)n(Cc3ccccc3)c(=O)n2C)n1C	/	/	/	/	/	1.5
O=C1C2C3C=CC(C3)C2C(=O)N1/N=C/c1cc(Br)cc([N+](=O)[O-])c1O (stereo unspecified)	-3.9%[38.3 µM]	?	?	-7.9%	-15.2%	-0.7
CCC(CC)C(=O)c1c[nH]c(C(=O)NN)c1	-1.5%	/	7.94µM*	/	/	/
Cc1cc(C(=O)CSc2nncs2)c(C)n1-c1c(C)n(C)n(-c2ccccc2)c1=O	19.6%[38.3 µM]	5.4	-1.3%	-6.6%	-3.1%	22.0
COc1ccc(C2C=C(C34CC5CC(CC(C5)C3)C4)NC(=S)N2)cc1OC (stereo unspecified)	-1.8%	-26.4	7.94µM*	-19.9%	-7.6%	1.5
COc1ccc(NC(=O)N2CCC3(CC2)CCN(C(=O)c2ccco2)CC3)cc1	-2.1%	/	-14.7%	0.5%	-3.0%	/
Cc1ccn2c(c1)nc(=S)n2C(=O)c1ccccc1	-3.1%	3.9	?	5.0%	25.1µM*	/
O=C(O)C1C2C=CC(C2)C1C(=O)Nc1ccc2c(c1)OCCO2 (stereo unspecified)	-3.8%[38.3 µM]	22.3	0.8%	-4.3%	-17.9%	-4.0
CCCOC1(C(F)(F)F)NC(=O)N(c2ccc(Cl)cc2)C1=O (stereo unspecified)	/	/	/	/	/	-5.4
Cc1ccsc1C1C(C#N)=C(N)N(N(C)C)C2=C1C(=O)CCC2 (stereo unspecified)	3.2%	/	14.1µM*	/	/	/
O=C(CCc1nc2ccccc2[nH]1)NCc1ccc2c(c1)OCO2	0.7%	36.2	-8.4%	2.2%	-14.8%	/
COc1ccccc1NS(=O)(=O)c1cccc(C(=O)N/N=C(\C)c2ccc3c(c2)OCCO3)c1	9.9%	21.7	25.1µM*	-4.0%	-9.2%	/
Cn1c2c(c(=O)c3ccccc31)C[C@@H](O)C(C)(C)O2	18.8%	/	-0.2%	/	-14.4%	/
O=S(=O)(c1ccc(Br)cc1)c1nc(-c2ccco2)oc1NCC1CCCO1 (stereo unspecified)	-1.1%	/	14.1µM*	/	/	/
COc1cccc(-c2ccc3ncnc(NCCc4c[nH]c5ccc(OC)cc45)c3c2)c1	22.9%	/	-7.4%	/	/	/
COc1ccc(-n2c(C)cc(C(=O)CCl)c2C)cc1	6.4%	/	0.316µM*	/	/	/
Cc1ccc(CCNC(=O)C23CN(Cc4ccccc4)CC2C(c2ccc([N+](=O)[O-])cc2)=NO3)cc1 (stereo unspecified)	23.0%[38.3 µM]	?	14.1µM*	-2.3%	-13.9%	-2.0
Cc1ccc(NC(=O)c2ccc(CNc3c(N4CCOCC4)c(=O)c3=O)cc2)cc1	7.4%[38.3 µM]	?	?	-4.0%	-23.6%	-10.6

Bioassay records deposited in PubChem BioAssay by National Center for Advancing Translational Sciences (NCATS).
